Records with an inconclusive call do not appear. Calls of active or inactive are those of the source. Unless noted, calls follow the shape of the dose curve; as a rule, active = well fitted curve in the direction sought with a large enough effect in the repeat runs; inconclusive = weak or mixed curves; inactive = no such curve, though single readings can be large; an effect the other way counts as inactive or inconclusive.
Key:
[1] = qHTS assay to identify small molecule agonists of the RXR signaling pathway - cell viability counter screen (AID 1159529); also: nearly all actives have a fitted effect of over 50% in size
Procedure, shortened: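 RXR-alpha-UAS-bla HEK 293T cells in medium with 2% charcoal-stripped FBS were pre-incubated 5 hr, then compound-treated 16 hr at 37 C. Viability was read by CellTiter-Glo luminescence in the same wells as the beta-lactamase assay, with tetraoctyl ammonium bromide as positive control.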

[2] = qHTS assay to identify small molecule antagonists of the retinoid acid receptor (RAR) signaling pathway - cell viability counter screen (AID 1159551); also: nearly all actives have a fitted effect of over 35% in size
Procedure, shortened: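 C3RL4 RARE-luciferase cells, 1,000/well, incubated overnight, then dosed with compound plus 1 uM retinol (final). After 6 hr at 37 C, viability read by CellTiter-Glo ATP luminescence following 30 min at room temperature.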

[3] = qHTS assay to identify small molecule antagonists of the retinoic acid receptor (RAR) signaling pathway (AID 1159552; also: nearly all actives have a fitted effect of over 50% in size)
Procedure, shortened: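 Retinol signaling pathway inhibitors screened in C3RL4 RARE-luciferase reporter cells seeded overnight at 37 C, then compounds added with 1 uM (final) retinol as pathway substrate. After 6 hr at 37 C, luciferase luminescence read after 30 min at room temperature.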

[4] = qHTS assay to identify small molecule agonists of the retinoic acid receptor (RAR) signaling pathway (AID 1159553); settings: C3RL4 RARE luciferase reporter, agonist, 6 h; activation: at 73.3 µM (top of the series)
Procedure, shortened: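 C3RL4 RARE-luciferase cells were seeded at 1,000/well and grown overnight at 37 C, then exposed to compounds for 6 hr at 37 C, 5% CO2. Luciferase reagent was added and luminescence was read after 30 min at room temperature.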

[5] = qHTS assay to identify small molecule antagonists of the estrogen related receptor (ERR) signaling pathway from Tox21 library - cell viability counter screen (AID 1224834); also: nearly all actives have a fitted effect of over 30% in size; also: potency is read from the fitted curve at half-maximal effect
Procedure, shortened: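 ERR reporter cells, 2,000 per well, rested 6 h, then exposed to compound in DMSO for 17.5 hours at 37 C. Viability read as fluorescence after 30 min with CellTiter-Fluor.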

[6] = target: Luciferin 4-monooxygenase (Photinus pyralis) (UniProt P08659); experiment: qHTS assay to identify small molecule inhibitors of firefly luciferase (AID 1224835); also: nearly all actives have a fitted effect of over 25% in size; also: potency is read from the fitted curve at half-maximal effect
Procedure, shortened: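 Quantitative HTS format; KM concentrations of both substrates. Purified P. pyralis FLuc activity quantified from luminescence images.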

[7] = target: Nuclear receptor subfamily 1 group I member 3 (Homo sapiens) (UniProt Q14994); experiment: qHTS assay to identify small molecule antagonists of the constitutive androstane receptor (CAR) signaling pathway (AID 1224838); also: nearly all actives have a fitted effect of over 40% in size
Procedure, shortened: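 HepG2 cells stably carrying hCAR and a CYP2B6-2.2kb luciferase reporter, seeded 4 hrs before compound (15 concentrations). Stimulated with 50 nM CITCO for 24 hr at 37 C. ONE-Glo luminescence read after 30 min at room temperature.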

[8] = target: Nuclear receptor subfamily 1 group I member 3 (Homo sapiens) (UniProt Q14994); experiment: qHTS assay to identify small molecule agonists of the constitutive androstane receptor (CAR) signaling pathway (AID 1224839); also: nearly all actives have a fitted effect of over 15% in size
Procedure, shortened: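 HepG2 cells stably co-transfected with hCAR and a CYP2B6-2.2kb luciferase reporter; compounds at 15 concentrations with 0.75 uM PK11195 present. After 24 hr at 37 C, luciferase read by ONE-Glo luminescence.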

[9] = qHTS assay to identify small molecule agonists of H2AX - cell viability counter screen (AID 1224847; calls by dose curve; also: top concentration of the series differs between compounds; nearly all actives have a fitted effect of over 30% in size)
Procedure, shortened: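 CHO-K1 cells plated overnight at 37C, then exposed 3 h at 37C to compounds at 15 concentrations (0.76% DMSO final). Viability by CellTiter-Glo luminescence after 30 min at room temperature.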

[10] = qHTS assay to identify small molecule agonists of the constitutive androstane receptor (CAR) signaling pathway - cell viability counter screen (AID 1224836); also: nearly all actives have a fitted effect of over 45% in size
Procedure, shortened: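 HepG2 cells stably carrying hCAR and a CYP2B6-2.2kb reporter; 15-concentration compounds plus PK11195 (final 0.75 uM), 23 hr at 37 C/5% CO2. Viability read by CellTiter-Fluor fluorescence.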

[11] = qHTS assay to identify small molecule antagonists of the constitutive androstane receptor (CAR) signaling pathway - cell viability counter screen (AID 1224837); also: nearly all actives have a fitted effect of over 45% in size
Procedure, shortened: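 HepG2 cells stably carrying hCAR and CYP2B6-2.2kb reporter, stimulated with 50 nM CITCO and compounds at 15 concentrations for 23 h at 37 C. Viability measured by CellTiter-Fluor fluorescence.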

[12] = qHTS assay to identify small molecule antagonists of the estrogen related receptor signaling pathway with the pleiotropic PPARgamma coactivator (PGC) from Tox21 10K library - cell viability counter screen (AID 1224840; active = well fitted cell-killing curve with a large enough effect in the repeat runs, not every such curve was filed as active; also: nearly all actives have a fitted effect of over 40% in size)
Procedure, shortened: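 PGC/ERR cells (2,000/well) plated 6 h, then compound-treated for 17.5 h at 37 C. Viability measured by CellTiter-Fluor fluorescence after 30 min at 37 C, multiplexed with the pathway assay.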

[13] = qHTS assay to identify small molecule antagonists of the estrogen related receptor signaling pathway with the pleiotropic PPARgamma coactivator (PGC) from Tox21 10K library (AID 1224841; call rule not given here; also: actives are mostly falling curves and most rising ones were filed inactive; nearly all actives have a fitted effect of over 50% in size)
Procedure, shortened: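 PGC/ERR cell line, 2,000 cells/well, pre-incubated 6 hours at 37 C, then exposed to compounds for 18 hours at 37 C; luciferase read with One-Glo luminescence after 30 min at room temperature.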

[14] = qHTS assay to identify small molecule agonists of the estrogen related receptor signaling pathway with the pleiotropic PPARgamma coactivator (PGC) from Tox21 10K library (AID 1224842); also: nearly all actives have a fitted effect of over 15% in size
Procedure, shortened: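 PGC/ERR reporter cells (NTP line) were seeded 2,000 per well, rested 6 h at 37 C/5% CO2, then pin-dosed with compounds in DMSO for 18 h at 37 C; luciferase read by One-Glo luminescence after 30 min at room temperature.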

[15] = target: Thyrotropin receptor (Homo sapiens) (UniProt P16473); experiment: qHTS assay to identify small molecule agonists of the thyroid stimulating hormone receptor (TSHR) signaling pathway (AID 1224843; calls by dose curve; also: nearly all actives have a fitted effect of over 45% in size)
Procedure, shortened: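 TSHR-expressing HEK293 cells (800 per well) were exposed to compounds for 30 min at room temperature. cAMP was then detected by HTRF competition with cAMP-d2 and anti-cAMP cryptate, read after 1 h at room temperature. Fifteen concentrations, triplicate.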

[16] = qHTS assay to identify small molecule agonists of the hypoxia (HIF-1) signaling pathway - cell viability counter screen (AID 1224844; calls by dose curve; also: nearly all actives have a fitted effect of over 50% in size)
Procedure, shortened: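 HRE-bla ME-180 cells, 2,000/well in 0.5% dialyzed FBS medium, treated 17 h at 37C with compounds. Viability read in the same wells as the bla reporter, by CellTiter-Glo luminescence after 30 min at room temperature.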

[17] = qHTS assay to identify small molecule agonists of H2AX (AID 1224845; active = well fitted activation curve with a large enough effect in the signal ratio in the repeat runs, not every such curve was filed as active; the % refers to the signal ratio)
Procedure, shortened: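 Wild-type CHO-K1 cells plated overnight, then exposed 3 hr at 37C to compounds at 15 concentrations (0.76% DMSO). Lysed, then HTRF anti-pH2AX(S139)-cryptate/anti-H2AX-d2 detection after 24 hr at room temperature; emissions 665 and 620 nm.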

[18] = qHTS assay to identify small molecule antagonists of the estrogen related receptor (ERR) signaling pathway from Tox21 library (AID 1224848); also: nearly all actives have a fitted effect of over 50% in size
Procedure, shortened: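 Cells: ERR line, 2,000/well; 6 h preincubation 37 C/5% CO2. Cpd in DMSO via pin tool; 18 h, 37 C. ONE-Glo, 30 min RT, luminescence.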

[19] = qHTS assay to identify small molecule agonists of the estrogen related receptor (ERR) signaling pathway from Tox21 library (AID 1224849; calls by dose curve; also: nearly all actives have a fitted effect of over 15% in size)
Procedure, shortened: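 ERR reporter cells (NTP line) pre-incubated 6 hours at 37 C, then exposed to compounds for 18 hours at 37 C. ONE-Glo luciferase luminescence was read after 30 minutes at room temperature.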

[20] = qHTS assay to identify small molecule agonists of the hypoxia (HIF-1) signaling pathway (AID 1224846; active = well fitted activation curve with a large enough effect in the signal ratio in the repeat runs, not every such curve was filed as active; the % refers to the signal ratio)
Procedure, shortened: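 HRE-bla ME-180 beta-lactamase reporter cells in medium with 0.5% dialyzed FBS, pre-incubated 5 h then exposed to compounds 17 h at 37C, 5% CO2; reporter induction read with CCF4-AM FRET substrate.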
% is scaled to controls: 0 for no effect and ±100 for the full control effect.

Thyrotropin receptor (Homo sapiens), sequence (P16473 whole entry, looked up): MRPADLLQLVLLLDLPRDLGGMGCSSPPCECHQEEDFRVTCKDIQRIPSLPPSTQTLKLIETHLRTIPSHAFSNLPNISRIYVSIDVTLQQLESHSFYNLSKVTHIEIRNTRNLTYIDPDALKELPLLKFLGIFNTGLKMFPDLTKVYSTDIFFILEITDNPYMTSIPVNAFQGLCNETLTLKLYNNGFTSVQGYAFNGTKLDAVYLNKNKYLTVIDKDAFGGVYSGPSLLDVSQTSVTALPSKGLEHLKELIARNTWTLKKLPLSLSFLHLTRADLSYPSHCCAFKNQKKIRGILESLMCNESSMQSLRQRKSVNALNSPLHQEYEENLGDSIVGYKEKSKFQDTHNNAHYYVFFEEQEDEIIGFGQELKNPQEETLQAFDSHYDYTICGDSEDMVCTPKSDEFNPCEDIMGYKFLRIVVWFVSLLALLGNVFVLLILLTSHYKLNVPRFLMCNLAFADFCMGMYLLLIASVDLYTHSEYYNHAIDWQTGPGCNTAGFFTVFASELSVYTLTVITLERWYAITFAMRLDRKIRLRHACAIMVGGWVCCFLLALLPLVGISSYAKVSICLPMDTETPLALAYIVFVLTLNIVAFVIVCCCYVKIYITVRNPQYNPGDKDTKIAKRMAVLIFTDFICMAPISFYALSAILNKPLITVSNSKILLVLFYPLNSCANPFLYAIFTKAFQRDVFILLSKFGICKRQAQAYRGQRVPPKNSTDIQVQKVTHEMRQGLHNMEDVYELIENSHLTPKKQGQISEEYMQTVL
Nuclear receptor subfamily 1 group I member 3 (Homo sapiens), sequence (Q14994 whole entry, looked up): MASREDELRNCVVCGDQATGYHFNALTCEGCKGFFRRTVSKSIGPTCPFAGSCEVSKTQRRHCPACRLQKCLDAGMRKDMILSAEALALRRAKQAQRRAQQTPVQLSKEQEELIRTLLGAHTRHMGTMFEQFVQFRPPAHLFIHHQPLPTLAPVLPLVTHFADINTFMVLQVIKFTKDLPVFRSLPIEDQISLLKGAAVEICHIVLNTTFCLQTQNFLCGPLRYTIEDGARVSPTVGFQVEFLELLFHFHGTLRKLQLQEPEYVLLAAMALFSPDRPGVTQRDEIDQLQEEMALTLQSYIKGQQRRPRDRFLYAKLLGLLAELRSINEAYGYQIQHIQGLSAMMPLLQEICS
Luciferin 4-monooxygenase (Photinus pyralis), sequence (P08659 whole entry, looked up): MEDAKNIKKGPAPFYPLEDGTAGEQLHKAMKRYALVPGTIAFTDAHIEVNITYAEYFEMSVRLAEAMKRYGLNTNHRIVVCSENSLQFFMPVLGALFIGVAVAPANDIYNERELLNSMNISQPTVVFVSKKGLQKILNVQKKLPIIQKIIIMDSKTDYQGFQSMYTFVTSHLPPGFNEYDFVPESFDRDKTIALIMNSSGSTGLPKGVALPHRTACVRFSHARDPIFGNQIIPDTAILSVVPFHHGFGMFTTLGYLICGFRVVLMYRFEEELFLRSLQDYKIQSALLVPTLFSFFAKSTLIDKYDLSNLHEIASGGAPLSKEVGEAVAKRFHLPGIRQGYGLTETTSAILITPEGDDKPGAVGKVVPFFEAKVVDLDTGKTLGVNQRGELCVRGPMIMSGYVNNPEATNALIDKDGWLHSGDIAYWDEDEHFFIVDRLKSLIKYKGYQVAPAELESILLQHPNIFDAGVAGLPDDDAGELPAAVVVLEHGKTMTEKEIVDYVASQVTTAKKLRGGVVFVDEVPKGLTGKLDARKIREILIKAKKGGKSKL

CC1=NN(c2ccc(S(=O)(=O)O)cc2)C(=O)C1N=Nc1ccccc1 (configuration not stated)
inactive: outcome [1] | outcome [2] | Potency [3] | Potency [4] | Potency [7] | Potency [8] | Potency [9]
active: Potency [5] 54.5 µM | Potency [6] 71 µM

COc1cc(C=O)ccc1OC(=O)C(C)C
inactive: outcome [1] | outcome [2] | Potency [3] | Potency [4] | Potency [5] | outcome [10] | Potency [11] | outcome [12] | Potency [13] | outcome [14] | outcome [15] | outcome [16] | outcome [17] | Potency [9] | Potency [18] | outcome [19]

CCCCOC(=O)C(=O)OCCCC
inactive: outcome [1] | outcome [2] | Potency [3] | Potency [4] | Potency [5] | outcome [10] | Potency [11] | Potency [7] | outcome [12] | Potency [13] | outcome [14] | outcome [20] | Potency [9] | Potency [18] | outcome [19]

CC(C)c1ccccc1O
inactive: outcome [1] | outcome [2] | Potency [3] | Potency [4] | Potency [5] | Potency [6] | outcome [10] | Potency [11] | outcome [12] | outcome [16] | outcome [20] | Potency [9]

CCCCCCCCCCCCC
inactive: outcome [1] | outcome [2] | Potency [3] | Potency [4] | Potency [5] | Potency [6] | outcome [10] | Potency [11] | outcome [12] | outcome [16] | Potency [9]

C=CCOC(=O)c1ccc(C(=O)OCC=C)c(C(=O)OCC=C)c1
inactive: outcome [1] | outcome [2] | Potency [3] | Potency [4] | Potency [5] | outcome [10] | Potency [11] | Potency [7] | outcome [12] | Potency [13] | outcome [14] | outcome [16] | outcome [17] | Potency [9] | Potency [18] | outcome [19]

CCOC(=O)CCc1ccccc1
inactive: outcome [1] | outcome [2] | Potency [3] | Potency [4] | Potency [5] | outcome [10] | Potency [11] | outcome [12] | outcome [15] | outcome [16] | outcome [17] | outcome [20]

C=CC(C)(O)CC/C=C(\C)CC (configuration not stated)
inactive: outcome [1] | outcome [2] | Potency [3] | Potency [4] | Potency [5] | outcome [10] | Potency [11] | outcome [15] | outcome [16] | outcome [20]

O=c1[nH]c(=O)c2[nH]c(=O)[nH]c2[nH]1
inactive: activity change, negative = cytotoxicity [1] 9.18% [at 6.97 µM] | activity change, negative = cytotoxicity [2] -0.439% [at 8.39 µM] | activity, negative = inhibition [3] 2.16% [at 8.39 µM] | activation [4] 0.0515% [at 8.36 µM] | viability change, negative = cytotoxic [5] -1.5% [at 8.39 µM] | viability change, negative = cytotoxic [10] -1.86% [at 8.39 µM] | activity change, negative = cytotoxicity [11] -10.7% [at 8.39 µM] | activity change, negative = cytotoxicity [16] 3.89% [at 6.97 µM] | activation (H2AX phosphorylation) [17] 0.259% [at 14 µM] | activation [20] 0.359% [at 7.01 µM] | activity change, negative = cytotoxicity [9] -1.7% [at 14 µM]

CCC1Nc2cc(Cl)c(S(N)(=O)=O)cc2S(=O)(=O)N1 (configuration not stated)
inactive: outcome [1] | outcome [2] | Potency [3] | Potency [4] | Potency [5] | outcome [10] | Potency [11] | outcome [12] | outcome [16] | outcome [17] | outcome [20]

CCCCC(CC)C(=O)OC(C)C (configuration not stated)
inactive: outcome [1] | outcome [2] | Potency [3] | Potency [4] | Potency [6] | outcome [10] | Potency [11] | outcome [12] | outcome [16]

CC(C)(C)NCCO
inactive: outcome [1] | outcome [2] | Potency [3] | Potency [4] | Potency [5] | outcome [10] | Potency [11] | outcome [12] | Potency [13] | outcome [14] | outcome [17] | outcome [20] | Potency [9] | Potency [18] | outcome [19]

Cc1cc(O)c2c(c1)C(=O)c1cccc(O)c1C2=O
inactive: outcome [1] | outcome [2] | Potency [3] | Potency [4] | Potency [6] | outcome [10] | Potency [11] | outcome [12] | outcome [16] | outcome [17] | outcome [20] | Potency [9]

CCCCCCCCCCCCOC(C)=O
inactive: outcome [1] | outcome [2] | Potency [3] | Potency [4] | Potency [5] | outcome [10] | Potency [11] | outcome [12] | outcome [15] | outcome [16] | outcome [17] | outcome [20]

Cc1ccccc1C(=O)N1CC/C(=N\OS(=O)(=O)O)c2ccc(Cl)cc21
inactive: outcome [1] | outcome [2] | Potency [3] | Potency [4] | Potency [5] | outcome [10] | Potency [11] | outcome [12] | outcome [14] | outcome [15] | outcome [16] | outcome [20] | Potency [9] | Potency [18] | outcome [19]

Cc1oc(=O)oc1CN1CCN(c2cc3c(cc2F)c(=O)c(C(=O)O)c2n3C(C)S2)CC1 (configuration not stated)
inactive: outcome [1] | outcome [2] | Potency [3] | Potency [4] | Potency [6] | outcome [10] | Potency [11] | outcome [12] | outcome [15] | outcome [17] | Potency [9]

COc1cc2c(Nc3ccc(Br)cc3F)ncnc2cc1OCC1CCN(C)CC1
inactive: outcome [1] | outcome [2] | Potency [3] | Potency [4] | Potency [6] | outcome [10] | Potency [11] | Potency [7] | outcome [12] | outcome [17] | outcome [20] | Potency [9]

CC(C)CCO
inactive: outcome [1] | outcome [2] | Potency [3] | Potency [4] | Potency [6] | outcome [10] | Potency [11] | outcome [12] | outcome [15] | outcome [17] | Potency [9]

C[C@@H]1C[C@H]2[C@@H]3C[C@H](F)C4=CC(=O)C=C[C@]4(C)[C@@]3(F)[C@@H](O)C[C@]2(C)[C@@]1(O)C(=O)CO
inactive: outcome [1] | outcome [2] | Potency [3] | Potency [4] | outcome [10] | Potency [11] | Potency [7] | outcome [12] | Potency [13] | outcome [14] | outcome [15] | outcome [16] | outcome [17] | outcome [20] | Potency [9] | Potency [18] | outcome [19]
